Test [1] in a line: qHTS for Inhibitors of the Functional Ribonucleoprotein Complex (vRNP) of Lassa (LASV) Arenavirus: LASV Primary Screen - GLuc reporter signal (AID 1347082; calls by dose curve; tested in HEK293 reporter line; also: series mostly up to about 57 µM; nearly all actives have a fitted effect of over 60% in size).
Test [2] is described as follows: qHTS for Inhibitors of the Functional Ribonucleoprotein Complex (vRNP) of Lassa (LASV) Arenavirus: Viability assay - alamar blue signal for LASV Primary Screen (AID 1347083; calls by dose curve; tested in HEK293 reporter line; also: nearly all actives have a fitted effect of over 80% in size; also: potency is read from the fitted curve at half-maximal effect).
A short description of test [3]: qHTS for Inhibitors of the Functional Ribonucleoprotein Complex (vRNP) of Lymphocytic Choriomeningitis Arenaviruses (LCMV): Viability assay - alamar blue signal for LCMV Primary Screen (AID 1347085; calls by dose curve; tested in HEK293 reporter line; also: series mostly up to about 57 µM; nearly all actives have a fitted effect of over 80% in size).
The target in test [4] is Nucleoprotein (Lymphocytic choriomeningitis virus (strain Armstrong)) (UniProt P09992). Description: qHTS for Inhibitors of the Functional Ribonucleoprotein Complex (vRNP) of Lymphocytic Choriomeningitis Arenaviruses (LCMV): LCMV Primary Screen - GLuc reporter signal (AID 1347086; calls by dose curve; also: series mostly up to about 57 µM; nearly all actives have a fitted effect of over 70% in size).
The nature of test [5]: qHTS of pediatric cancer cell lines to identify multiple opportunities for drug repurposing: Primary screen for TC32 cells (AID 1347089). Also: nearly all actives have a fitted effect of over 60% in size. The gist of the method:
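A viability screen of TC32 cells was run over 48 h, with primary MIPE doses spanning 0.78 nM–46 µM and NPC doses 0.59 nM–46 µM. ATP luminescence (CellTiter-Glo) served as the read-out.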

A short description of test [6]: qHTS of pediatric cancer cell lines to identify multiple opportunities for drug repurposing: Primary screen for DAOY cells (AID 1347090). Also: nearly all actives have a fitted effect of over 55% in size. Also: potency is read from the fitted curve at half-maximal effect. The essentials:
(§1)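 Eight- or eleven-point concentration series, 48 h treatment at 37 degrees C in growth media; readout CellTiter-Glo luminescence. Potency and efficacy were taken from the concentration-response curves.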

Test [7] is described as follows: qHTS of pediatric cancer cell lines to identify multiple opportunities for drug repurposing: Primary screen for U-2 OS cells (AID 1347096). Also: nearly all actives have a fitted effect of over 50% in size. The essentials: (§2)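 Cells (500-1,000/well) in growth media were settled 5 h at 37 degrees C, then given compounds for 48 h. Viability was read as CellTiter-Glo luminescence. Primary runs used MIPE at 11 points (0.78 nM-46 µM) and NPC at 8 points (0.59 nM-46 µM); follow-ups used 11 points.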

A short description of test [8]: qHTS of pediatric cancer cell lines to identify multiple opportunities for drug repurposing: Primary screen for SK-N-SH cells (AID 1347098). Also: nearly all actives have a fitted effect of over 65% in size. Also: potency is read from the fitted curve at half-maximal effect. The essentials:
(§3)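 Cells (500-1,000/well) rested 5 h, then received compounds for 48 h; metabolically active cells were measured by CellTiter-Glo luminescence. Final concentrations spanned up to 46 µM (MIPE, 11-point) or 0.59 nM-46 µM (NPC, 8-point) in primary screens, 11-point in follow-ups.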

Test [9] can be described thus: qHTS of pediatric cancer cell lines to identify multiple opportunities for drug repurposing: Primary screen for NB1643 cells (AID 1347099). Also: nearly all actives have a fitted effect of over 50% in size. Also: potency is read from the fitted curve at half-maximal effect. The essentials:
(§4)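 Cells seeded at 500-1,000 cells/well in growth media, rested 5 hours at 37 degrees C, 5% CO2, then dosed; MIPE compounds at 11-point (from 0.78 nM) and NPC at 8-point (from 0.59 nM) final concentrations. Viability by CellTiter-Glo luminescence after 48 hours.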

Test [10] is described as follows: qHTS of pediatric cancer cell lines to identify multiple opportunities for drug repurposing: Primary screen for LAN-5 cells (AID 1347100). Also: potency is read from the fitted curve at half-maximal effect. The gist of the method: as §2
A short description of test [11]: qHTS of pediatric cancer cell lines to identify multiple opportunities for drug repurposing: Primary screen for BT-12 cells (AID 1347101). Also: nearly all actives have a fitted effect of over 25% in size. Also: potency is read from the fitted curve at half-maximal effect. The essentials: as §3
Test [12] can be described thus: qHTS of pediatric cancer cell lines to identify multiple opportunities for drug repurposing: Primary screen for Rh18 cells (AID 1347102). Also: nearly all actives have a fitted effect of over 65% in size. The gist of the method:
as §2

Test [13] is described as follows: qHTS of pediatric cancer cell lines to identify multiple opportunities for drug repurposing: Primary screen for SK-N-MC cells (AID 1347093). Also: potency is read from the fitted curve at half-maximal effect. The essentials: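 Metabolically active cells were quantified by ATP-dependent luminescence (CellTiter-Glo, 15 min at room temperature) following 48 h treatment. Cells had been plated at 500-1,000 per well and settled for 5 h beforehand.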

Test [14] in a line: qHTS of pediatric cancer cell lines to identify multiple opportunities for drug repurposing: Primary screen for Saos-2 cells (AID 1347097). Also: nearly all actives have a fitted effect of over 40% in size. Also: potency is read from the fitted curve at half-maximal effect. The essentials:
as §4

Test [15] is described as follows: qHTS of pediatric cancer cell lines to identify multiple opportunities for drug repurposing: Primary screen for OHS-50 cells (AID 1347103). Also: nearly all actives have a fitted effect of over 40% in size. Also: potency is read from the fitted curve at half-maximal effect. The gist of the method: as §3
A short description of test [16]: qHTS of pediatric cancer cell lines to identify multiple opportunities for drug repurposing: Primary screen for A673 cells (AID 1347092). Also: nearly all actives have a fitted effect of over 45% in size. Also: potency is read from the fitted curve at half-maximal effect. The gist of the method: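 Titration-based qHTS on A673 cells: MIPE compounds spanned 11 points (0.78 nM to 46 µM final), NPC compounds 8 points (0.59 nM to 46 µM final). Viability after 48 h was measured by ATP luminescence.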

A short description of test [17]: qHTS of pediatric cancer cell lines to identify multiple opportunities for drug repurposing: Primary screen for BT-37 cells (AID 1347094). Also: potency is read from the fitted curve at half-maximal effect. The gist of the method:
as §4

A short description of test [18]: qHTS of pediatric cancer cell lines to identify multiple opportunities for drug repurposing: Primary screen for NB-EBc1 cells (AID 1347095). The gist of the method: as §4
The nature of test [19]: qHTS of pediatric cancer cell lines to identify multiple opportunities for drug repurposing: Primary screen for SJ-GBM2 cells (AID 1347091). Also: potency is read from the fitted curve at half-maximal effect. The essentials:
as §1

Records with an inconclusive call do not appear. Activity calls are given as the source filed them. Unless noted, calls follow the shape of the dose curve; as a rule, active = well fitted curve in the direction sought with a large enough effect; inconclusive = small, poorly fitted or top-dose-only effect, or another doubt; inactive = no such curve, though single readings can be large; an effect the other way counts as inactive or inconclusive.

Chain of Nucleoprotein (Lymphocytic choriomeningitis virus (strain Armstrong)) (P09992 whole entry, looked up): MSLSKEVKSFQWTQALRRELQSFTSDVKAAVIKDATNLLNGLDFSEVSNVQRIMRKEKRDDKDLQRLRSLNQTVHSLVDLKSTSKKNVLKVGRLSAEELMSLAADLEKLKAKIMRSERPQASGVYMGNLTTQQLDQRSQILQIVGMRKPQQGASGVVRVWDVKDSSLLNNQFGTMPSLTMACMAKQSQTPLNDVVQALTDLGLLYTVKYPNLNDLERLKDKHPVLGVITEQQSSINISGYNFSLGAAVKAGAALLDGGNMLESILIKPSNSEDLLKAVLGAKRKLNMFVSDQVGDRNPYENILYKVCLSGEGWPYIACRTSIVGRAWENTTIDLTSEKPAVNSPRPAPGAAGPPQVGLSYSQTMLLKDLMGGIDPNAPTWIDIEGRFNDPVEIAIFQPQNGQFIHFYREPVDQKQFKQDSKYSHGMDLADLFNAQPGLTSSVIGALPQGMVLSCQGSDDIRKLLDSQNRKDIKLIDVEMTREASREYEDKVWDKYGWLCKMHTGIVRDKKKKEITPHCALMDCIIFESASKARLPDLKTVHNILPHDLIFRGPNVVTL

With `CCCCCCCCCC(CC)c1ccc(S(=O)(=O)O)cc1` (configuration not stated), the Potency entry in test [1], in test [2], in [3], in test [4], in test [5] and in test [6] was “inactive” in each case. Further, the Potency result in test [7], in [8], in test [9], in [10], in [11] and in [12] was “inactive” in each case.
In the case of `ClC1=C(Cl)[C@]2(Cl)[C@@H]3[C@@H]4C[C@@H]([C@H]5O[C@@H]45)[C@@H]3[C@@]1(Cl)C2(Cl)Cl`, the Potency result in [1], in test [2], in test [3], in [4], in test [5] and in test [7] was “inactive” throughout. Also, the Potency in [6] was 38.6 µM (active); in test [13], 19.3 µM (active); in [14] it was 38.6 µM (active); in test [15], 28.2 µM (active).
In the case of `CCOP(=O)(OCC)C(C)NC(=O)N(CCCl)N=O` (configuration not stated), the Potency entry in [1], in [2], in test [3], in test [4], in [5] and in test [6] was “inactive” in each case. The Potency entry in test [16], in [13], in [17], in [8], in [9] and in test [10] was “inactive” throughout. The Potency entry in test [11], in test [12] and in test [15] was “inactive” in each case.
In the case of `CCO/N=C(\CC)C1=C(O)CC(c2c(C)cc(C)cc2C)CC1=O` (configuration not stated), the Potency entry in test [1], in test [2], in test [3], in test [4], in test [5] and in test [6] was “inactive” throughout. The Potency entry in [16], in test [17], in test [18], in test [7] and in test [10] was “inactive” in each case.
For `O=S(=O)(c1ccc(Cl)cc1)c1ccc(Cl)cc1`, the Potency result in [1], in test [2], in test [3], in test [4], in test [5] and in [6] was “inactive” each time. The Potency result in [16], in test [10] and in [12] was “inactive” throughout.
For the molecule `COc1ccc2c(c1)CN(C)CC2c1ccc(Cl)c(Cl)c1` (configuration not stated), the Potency result in test [1], in test [3], in test [4], in [5], in test [6] and in [7] was “inactive” in each case. The Potency entry in test [12] was “inactive”. Besides, the Potency was 7.69 µM (active) in [2]; 18.7 µM (active) in test [19]; 18.7 µM (active) in test [13]; 18.7 µM (active) in test [14]; 20.9 µM (active) in test [10]; 21.7 µM (active) in test [15].
On to `O=C(O)CNC(=O)c1c(O)c2ccccc2n(Cc2ccccc2)c1=O`, for which the Potency result in test [1], in test [2], in test [3], in test [4], in [5] and in [6] was “inactive” each time. Further, the Potency entry in test [19], in test [17], in test [14], in test [8], in [9] and in test [10] was “inactive” each time. In test [12], the Potency entry was “inactive”.
Regarding `C[C@]12Cc3cn[nH]c3C[C@@H]1CC[C@@H]1[C@H]2CC[C@@]2(C)[C@H]1CC[C@]2(C)O`, the Potency result in test [1], in test [2], in test [3], in [4], in test [5] and in [6] was “inactive” in each case. For the same molecule, the Potency entry in test [7], in [14], in [8], in test [9], in test [10] and in test [11] was “inactive” throughout. The Potency entry in test [12] was “inactive”. Also, the Potency in test [16] is 14.8 µM (active); in test [13], 0.469 µM (active).
As to `CN[C@@H]1Cc2cccc3[nH]c(=O)n(c23)C1`, the Potency entry in [1], in test [2], in test [3], in test [4], in test [5] and in test [6] was “inactive” in each case. Moreover, the Potency entry in test [19], in [13], in test [17], in test [18], in test [7] and in test [8] was “inactive” in each case. Moreover, the Potency result in [9], in test [10], in test [11] and in [12] was “inactive” throughout.
For `CC1(N2CCC(n3c([C@@H]4CCCNC4)nc4ccccc43)CC2)CCCCCCC1`, the Potency entry in test [1], in test [2], in test [3], in test [4], in test [5] and in test [6] was “inactive” throughout. The Potency result in test [18], in [7] and in test [9] was “inactive” throughout. The Potency in test [16] is 11.8 µM (active); in [8], 30.4 µM (active); in test [10] it was 20.9 µM (active); in test [15], 24.3 µM (active).
For `NC1=NC(=O)N2CC12` (configuration not stated), the Potency result in test [1], in test [2], in test [3], in test [4], in test [5] and in [6] was “inactive” in each case. Further, the Potency result in test [19], in test [18], in test [8], in test [9], in test [12] and in test [15] was “inactive” each time. Moreover, the Potency in test [17] is 19.3 µM (active); in test [11], 21.7 µM (active).
For the molecule `Clc1ccccc1C(c1ccccc1)(c1ccccc1)n1cccn1`, the Potency result in test [1], in [2], in test [3], in test [4], in [5] and in test [6] was “inactive” throughout. The Potency result in test [16], in test [13], in test [17], in [7], in test [14] and in test [8] was “inactive” throughout. In addition, the Potency entry in test [10], in test [11] and in test [12] was “inactive” in each case.
Take `O=C(NCC1CCOCC1)c1cnc(Nc2ccc(Cl)cc2Cl)nc1C(F)(F)F`: the Potency result in [1], in test [2], in test [3], in test [4], in test [5] and in [7] was “inactive” throughout. For the same molecule, the Potency result in [12] is “inactive”. In addition, the Potency is 18.7 µM (active) in test [6]; 18.7 µM (active) in test [16]; 3.32 µM (active) in test [13]; 6.07 µM (active) in test [8]; 9.35 µM (active) in test [9].
For the molecule `CC(=O)OCC1=C(C(=O)O)N2C(=O)[C@@H](N)[C@@H]2SC1`, the Potency entry in [1], in test [2], in [3], in test [4], in [5] and in [6] was “inactive” in each case. Moreover, the Potency entry in test [7] and in test [12] was “inactive” in each case. Moreover, the Potency was 2.35 µM (active) in test [19]; 0.187 µM (active) in test [16]; 23.5 µM (active) in [13]; 1.22 µM (active) in test [17]; 0.935 µM (active) in test [14]; 1.37 µM (active) in test [11]. Moreover, the Potency in test [15] is 1.37 µM (active).
`Nc1ccc(Cl)cc1N`: the Potency result in test [1], in test [2], in test [3], in test [4], in [5] and in test [6] was “inactive” throughout. Besides, the Potency entry in test [19], in [13], in test [7], in test [9], in test [11] and in test [12] was “inactive” each time. The Potency result in test [15] was “inactive”. Further, the Potency in test [10] was 24.3 µM (active).
With `C[C@]12CC[C@H](O)CC1=CC[C@H]1[C@H]3CCC(=O)[C@@]3(C)CC[C@@H]12`, the Potency entry in test [1], in test [2], in test [3], in test [4], in [5] and in [17] was “inactive” in each case. Moreover, the Potency entry in test [7], in test [8], in test [11] and in test [12] was “inactive” throughout. The figures for the Potency in test [6], in test [16] and in test [13] were 23.5 µM (active), 18.7 µM (active) and 16.6 µM (active), respectively.
Turning to `Nc1ccc(Sc2ccc(N)cc2)cc1`, the Potency entry in [1], in test [2], in test [3], in [4], in test [5] and in [6] was “inactive” throughout. Further, the Potency entry in test [19], in test [13], in [17], in [18], in test [7] and in test [8] was “inactive” throughout. Besides, the Potency entry in test [9], in test [10], in test [11], in test [12] and in test [15] was “inactive” throughout.

The values are drawn from PubChem BioAssay (NCATS).
